# Laboratory results as given in PubChem BioAssay.
# Values without a mark were called inactive. Where a call stands in place of a potency, no number is given. For part of these data: Potency and affinity values are given separately. The source made the active and inactive calls. Unless noted, the rule behind the calls is not given here.
# What was measured:
# [1] = antimalarial activity against Dd2 strain (AID 2302;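 active = growth inhibition above 50% at the single 2 µM test dose, taken to imply half-maximal potency below 2 µM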); conditions: P. falciparum Dd2 in RBCs, LDH growth readout, 72 h; at 2 µM; hits give high values
# [2] = human hepatoma cell viability loss – ATP luminescence, cytotoxicity control for P. falciparum antimalarial project, primary screen (AID 2303;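 active = inhibition above 50%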); conditions: HepG2 viability, 24-48 h, at 10 µM, hits give high values
# [3] = molecular target: L-lactate dehydrogenase (Plasmodium falciparum (isolate CDC / Honduras)) (UniProt Q27743); test: PfLDH activity inhibition – cell lysate, 3D7 strain, counter-screen for P. falciparum growth inhibition project (AID 2304); conditions: P. falciparum 3D7 crude extract, LDH APAD/NBT absorbance; at 2 µM; hits give high values
# [4] = inhibition of 3D7 malaria parasite growth – strain 3D7 (AID 2306); conditions: P. falciparum 3D7 erythrocytic growth, LDH absorbance, 72 h; at 2 µM; hits give high values
# [5] = molecular target: Calcium-dependent protein kinase 1 (Plasmodium falciparum (isolate 3D7)) (UniProt P62344); test: PfCDPK1 kinase inhibitors, biochemical, TCAMS library (AID 1159585; cut-off not given, nearly all actives have IC50 up to about 0.98 µM;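 note: inhibitors leave more ATP so luminescence rises with inhibition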); conditions: recombinant PfCDPK1, Kinase-Glo ATP depletion luminescence
# [6] = molecular target: Plasmodium falciparum protein kinase 6 (PK6, PF3D7_1337100) (UniProt Q8IDW1); test: PfPK6 kinase inhibitors, biochemical, TCAMS library (AID 1159586); conditions: recombinant PfPK6, Kinase-Glo ATP depletion luminescence
# [7] = molecular target: Protein kinase 7 (PK7), Plasmodium falciparum 3D7 (PF3D7_0213400) (UniProt Q7YTF7); test: inhibition of Plasmodium PK7 catalytic activity – biochemical, TCAMS antimalarial set, Kinase-Glo luminescence (AID 1159587); conditions: recombinant PfPK7, Kinase-Glo ATP depletion luminescence
# [8] = molecular target: Calcium-dependent protein kinase 4 (Plasmodium falciparum (isolate 3D7)) (UniProt Q8IBS5); test: PfCDPK4 kinase inhibitors, biochemical, TCAMS library (AID 1159588; cut-off not given, nearly all actives have IC50 up to about 0.91 µM); conditions: recombinant PfCDPK4, Kinase-Glo ATP depletion luminescence
# Sequence of Calcium-dependent protein kinase 4 (Plasmodium falciparum (isolate 3D7)) (Q8IBS5 whole entry, looked up): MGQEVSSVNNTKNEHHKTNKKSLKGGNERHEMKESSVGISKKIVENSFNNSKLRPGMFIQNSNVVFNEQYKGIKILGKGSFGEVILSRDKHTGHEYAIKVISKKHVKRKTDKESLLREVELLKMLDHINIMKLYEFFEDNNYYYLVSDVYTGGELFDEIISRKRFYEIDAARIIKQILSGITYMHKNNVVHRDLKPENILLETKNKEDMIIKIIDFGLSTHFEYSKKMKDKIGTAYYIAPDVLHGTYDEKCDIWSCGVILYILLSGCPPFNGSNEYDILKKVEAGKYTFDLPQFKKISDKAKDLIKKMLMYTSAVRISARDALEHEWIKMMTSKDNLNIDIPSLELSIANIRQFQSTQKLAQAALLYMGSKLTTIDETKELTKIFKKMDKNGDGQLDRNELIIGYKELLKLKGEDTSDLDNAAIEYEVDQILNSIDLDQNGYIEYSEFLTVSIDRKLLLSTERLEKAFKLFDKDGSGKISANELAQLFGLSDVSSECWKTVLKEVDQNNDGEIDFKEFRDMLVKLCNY
# Sequence of Calcium-dependent protein kinase 1 (Plasmodium falciparum (isolate 3D7)) (P62344 whole entry, looked up): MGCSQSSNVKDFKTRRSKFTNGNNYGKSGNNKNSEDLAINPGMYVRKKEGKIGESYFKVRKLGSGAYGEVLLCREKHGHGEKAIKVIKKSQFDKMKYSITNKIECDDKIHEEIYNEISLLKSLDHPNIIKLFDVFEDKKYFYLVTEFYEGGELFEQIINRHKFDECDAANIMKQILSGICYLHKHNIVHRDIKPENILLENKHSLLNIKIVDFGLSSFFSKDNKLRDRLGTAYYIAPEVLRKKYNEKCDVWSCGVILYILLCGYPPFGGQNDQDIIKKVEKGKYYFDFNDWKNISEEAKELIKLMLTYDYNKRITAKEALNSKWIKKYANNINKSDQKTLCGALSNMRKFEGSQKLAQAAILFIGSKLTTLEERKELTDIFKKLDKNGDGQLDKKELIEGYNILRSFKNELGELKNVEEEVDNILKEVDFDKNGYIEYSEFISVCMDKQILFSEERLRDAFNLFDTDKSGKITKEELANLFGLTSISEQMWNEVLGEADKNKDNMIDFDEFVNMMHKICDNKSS
# Sequence of Plasmodium falciparum protein kinase 6 (PK6, PF3D7_1337100) (Q8IDW1 1-305): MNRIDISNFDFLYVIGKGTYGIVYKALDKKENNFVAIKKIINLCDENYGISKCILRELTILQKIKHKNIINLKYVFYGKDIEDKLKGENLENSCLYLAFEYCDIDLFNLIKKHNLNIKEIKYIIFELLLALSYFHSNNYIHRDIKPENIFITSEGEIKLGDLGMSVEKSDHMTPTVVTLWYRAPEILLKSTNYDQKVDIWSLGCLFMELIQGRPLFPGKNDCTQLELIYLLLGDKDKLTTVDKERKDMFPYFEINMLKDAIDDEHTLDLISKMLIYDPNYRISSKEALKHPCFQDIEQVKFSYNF
# Sequence of L-lactate dehydrogenase (Plasmodium falciparum (isolate CDC / Honduras)) (Q27743 whole entry, looked up): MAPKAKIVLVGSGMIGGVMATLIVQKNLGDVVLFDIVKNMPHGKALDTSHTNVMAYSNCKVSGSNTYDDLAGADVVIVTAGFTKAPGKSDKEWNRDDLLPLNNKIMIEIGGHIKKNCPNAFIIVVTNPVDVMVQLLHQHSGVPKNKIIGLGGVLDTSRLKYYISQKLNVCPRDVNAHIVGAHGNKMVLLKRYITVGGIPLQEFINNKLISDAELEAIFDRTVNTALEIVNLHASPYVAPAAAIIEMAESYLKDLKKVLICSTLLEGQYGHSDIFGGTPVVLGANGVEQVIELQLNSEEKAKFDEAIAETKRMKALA
# Sequence of Protein kinase 7 (PK7), Plasmodium falciparum 3D7 (PF3D7_0213400) (Q7YTF7 1-343): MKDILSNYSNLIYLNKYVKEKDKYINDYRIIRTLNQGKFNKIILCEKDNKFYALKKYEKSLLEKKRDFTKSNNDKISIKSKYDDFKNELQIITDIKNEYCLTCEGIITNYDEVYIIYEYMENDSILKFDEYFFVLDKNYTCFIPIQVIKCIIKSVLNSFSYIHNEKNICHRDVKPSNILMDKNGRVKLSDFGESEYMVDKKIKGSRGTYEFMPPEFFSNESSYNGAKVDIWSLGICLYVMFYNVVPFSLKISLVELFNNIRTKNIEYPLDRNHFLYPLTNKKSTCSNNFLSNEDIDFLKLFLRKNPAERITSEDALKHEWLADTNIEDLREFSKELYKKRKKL
Structure (SMILES),growth inhibition [1],inhibition [2],inhibition [3],growth inhibition [4],outcome [5],outcome [6],outcome [7],outcome [8]
CCOC(=O)c1[nH]c(-c2ccccc2)nc1NC(=S)NC1CCCCC1,1%,6%,1%,96% (active),inactive,inactive,inactive,inactive
CCc1cn(CCc2ccccc2)c2ccc(C(=O)N[C@@H](Cc3ccccc3)[C@H](O)CNC(C)(C)CCCC(C)C)cc12,99% (active),66% (active),5%,98% (active),inactive,inactive,inactive,inactive
CCOc1cc(Cl)c(C(C)NC(=O)c2cccc(OC)c2)cc1OCC (centres undefined),92% (active),29%,6%,98% (active),inactive,inactive,inactive,inactive
